IL-1B inflam inh: inhibitors of inflammasome signaling (IL-1 beta secretion) | THP-1 LPS/ATP IL-1B secretion, AlphaLISA, 16 h; active compounds read low | activity change, % at 57.5 µM | 360,000 compounds, 4.7% hits | AID 743279; in the data active means activity change below about -50%; inconclusive means mostly about -30% to -49%; further: on the % scale 0 is the no-effect control and ±100 the full control effect
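Secreted IL-1B measured by AlphaLISA bead assay after 16 h compound exposure of THP-1 cells; compounds (final up to 57.5 uM) added 1 h before LPS (250 ng/mL) and ATP (1.25 mM) stimulation; lower signal means less secretion.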
TGFb inhibitor: inhibitors of TGF-b signaling; HepG2 CAGA-GFP TGF-b/SMAD3 reporter, GFP fluorescence, 18 h; TGF-beta stimulated, 500 pg/mL final; 410,000 compounds, 1.2% hits; Potency, µM (series often up to 46.1 µM), inactives show top-dose activity, negative = inhibition, actives largely listed as inhibitors; further: potency means the concentration at half of the fitted maximal effect; on the % scale 0 is the no-effect control and ±100 the full control effect; nearly all actives have a fitted effect of over 65% in size
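Inhibition of TGF-beta-driven CAGA-GFP reporter expression in HEPG2 cells is measured by cellular GFP fluorescence after 18 h stimulation with 500 pg/mL recombinant TGF-beta in 1% FBS medium at 37 degrees C.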
DT40 TDP1 CPT: growth inhibition of DT40 Tdp1-/-;hTDP1 cells with camptothecin (screen for TDP1 inhibitors) | chicken DT40 Tdp1-/-;hTDP1 cells + 20 nM CPT, ATP luminescence, 48 h | Potency, µM (doses to about 46.2 µM), without a hit: at the top dose activity change, negative = growth inhibition, most hits filed as inhibitors | 420,000 compounds, 12% hits | AID 686979; further: potency means the concentration at half of the fitted maximal effect; on the % scale 0 is the no-effect control and ±100 the full control effect; nearly all actives have a fitted effect of over 55% in size
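Chicken DT40 Tdp1-/- cells complemented with human TDP1, 400 cells/well, exposed to compounds plus 20 nM camptothecin for at least 48 h at 37 C; viability read as ATP content by CellTiter-Glo luminescence.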
TDP1 cell noCPT: qHTS for Inhibitors of human tyrosyl-DNA phosphodiesterase 1 (TDP1): qHTS in cells in absence of CPT; DT40 Tdp1-/- hTDP1 cells, no CPT, ATP luminescence, 48 h; Potency, µM (series often up to 46.2 µM), for inactives: at the highest dose activity change, negative = growth inhibition, most hits filed as inhibitors; 420,000 compounds, 15% hits; AID 686978, 2013; further: potency means the concentration at half of the fitted maximal effect; on the % scale 0 is the no-effect control and ±100 the full control effect; nearly all actives have a fitted effect of over 55% in size
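Luminescent ATP content (CellTiter-Glo) served as the growth readout. Knockout chicken DT40 cells expressing human TDP1 were exposed to compounds without camptothecin for a minimum 48 hr at 37 °C.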
S-ASM inh: blocks human secretory acid sphingomyelinase; P17405; placental ASM, HMU-PC fluorogenic substrate, 60 min; 340,000 compounds, 0.006% hits; Potency, µM (highest dose often 57.5 µM), for the others: at the highest dose activity change, negative = inhibition, actives largely listed as inhibitors; AID 504937; further: potency means the concentration at half of the fitted maximal effect
Target sequence (P17405 47-631 limits assumed): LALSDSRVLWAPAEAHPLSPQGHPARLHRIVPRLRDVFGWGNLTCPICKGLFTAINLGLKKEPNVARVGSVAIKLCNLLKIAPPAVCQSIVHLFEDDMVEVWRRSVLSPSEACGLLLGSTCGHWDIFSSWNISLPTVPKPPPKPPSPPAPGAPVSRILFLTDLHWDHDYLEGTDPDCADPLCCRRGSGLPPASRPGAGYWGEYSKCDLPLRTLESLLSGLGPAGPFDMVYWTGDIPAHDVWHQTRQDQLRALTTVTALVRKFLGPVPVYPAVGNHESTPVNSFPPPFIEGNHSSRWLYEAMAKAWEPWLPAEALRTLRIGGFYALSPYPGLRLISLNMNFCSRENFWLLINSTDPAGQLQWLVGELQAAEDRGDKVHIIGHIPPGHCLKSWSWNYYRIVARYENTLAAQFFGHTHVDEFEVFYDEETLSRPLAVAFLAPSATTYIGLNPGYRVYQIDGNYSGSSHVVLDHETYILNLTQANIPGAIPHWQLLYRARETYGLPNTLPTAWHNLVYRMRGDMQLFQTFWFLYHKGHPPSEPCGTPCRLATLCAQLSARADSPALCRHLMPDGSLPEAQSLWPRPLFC
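Fluorescence read-out (Ex 386 nm, Em 447 nm) after stopping the reaction at pH 10. Enzyme: ASM from human placenta; substrate HMU-PC0, 9 uM final; 60 min, 37 °C. Compound preincubation 10 min, ambient temperature.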
HepG2 viability: HepG2 cytotoxicity, counter-screen for TGF-b inhibitors | 410,000 compounds, 0.76% hits | AID 588856 | HepG2 CAGA-GFP viability, ATP luminescence, 18 h | Potency, µM (highest dose often 46.1 µM), for inactives: at the highest dose activity change, negative = cytotoxicity, usual class: cytotoxic; further: potency means the concentration at half of the fitted maximal effect
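HepG2 CAGA-GFP cells (1000/well, DMEM with 1% FBS) received compound, then TGF-beta at 500 pg/mL final, and were incubated 18 hours at 37 degrees C. Viability was read by CellTiter-Glo luminescence. Media-only wells were set as complete cell-killing and DMSO as no toxicity.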
* = called active by the depositor; i = inactive; u = inconclusive; x = no result shown. A selection: hits, their analogues and other compounds. The true share with any hit is near 19%. Unless noted, the call rests on the fitted dose curve; in most records, active means well fitted curve in the direction sought with a large enough effect; inconclusive means small, poorly fitted or top-dose-only effect, or another doubt; inactive means no such curve, though single readings can be large; an effect the other way counts as inactive or inconclusive.

SMILES	IL-1B inflam inh	TGFb inhibitor	DT40 TDP1 CPT	TDP1 cell noCPT	S-ASM inh	HepG2 viability
COc1cc(-c2noc(C)c2/C=C/c2ccc(OC(C)=O)cc2)cc(OC)c1OC	67	u	0.73µM*	0.82µM*	-24%	-1%
N[C@@H](CCC(=O)N[C@@H](CS)C(=O)NCC(=O)O)C(=O)O	x	x	u	-15%	x	x
O=C(NC(c1ccc(F)cc1)c1ccc2ccccc2n1)C1CCN(Cc2ccc(Oc3ccccc3)cc2)CC1 (stereo unspecified)	-75*	u	u	u	x	-3%
O=S(=O)(c1cccc(-c2csc(N/N=C/c3ccco3)n2)c1)N1CCOCC1	-72*	u	16µM*	13µM*	-8%	-1%
CCCCN(C(=O)c1ccc(S(=O)(=O)N2CCCC2)cc1)C1CCS(=O)(=O)C1 (stereo unspecified)	-1	7%	7%	9%	1%	-9%
CSc1nc2c([nH]c3ccccc32)c(=O)n1-c1ccc(F)cc1	x	6%	u	u	x	-6%
O=C(Nc1ccccc1C(=O)N1CCCCCC1)c1ccc(F)cc1	27	-7%	-3%	9%	0%	-9%
CCOC(=O)c1c(NC(=O)c2ccc(S(=O)(=O)N3CCOCC3)cc2)sc2c1CCN(C(C)C)C2	u	0%	u	8.2µM*	-1%	0%
CCOC(=O)C1(CC2CC2)CCN(Cc2cn[nH]c2-c2cccc(F)c2)CC1	-8	u	u	18µM*	4%	-39%
O=C(CCc1nnc(-c2ccc(-c3ccccc3)cc2)o1)N1CCCCC1	-1	-14%	u	21µM*	-3%	-24%
Cc1cccn2c(=O)c3cc(C(=O)NC4CCCCC4)n(C)c3nc12	-6	4%	4.6µM*	3.3µM*	i	-1%
O=S(=O)(c1ccccc1Cl)N1CCCC1c1nc(-c2cccc(Cl)c2)no1 (stereo unspecified)	13	-19%	u	-14%	-3%	-17%
O=C(c1csnn1)N1CCC[C@@]2(CCN(C(c3ccccc3)c3ccccc3)C2)C1	x	x	u	18µM*	x	x
COc1ccc(CCN2C(=O)CC(NC34CC5CC(CC(C5)C3)C4)C2=O)cc1OC (stereo unspecified)	18	5%	u	18µM*	1%	-13%
O=C(NC(=S)Nc1ccccc1O)c1ccc(-c2ccc(Cl)cc2)o1	-1	u	23µM*	16µM*	-1%	-47%
CN(C(=O)COC(=O)c1ccc(Br)c(S(=O)(=O)N2CCOCC2)c1)C1CCCCC1	10	-7%	u	u	-2%	-5%
COc1ccc(CCNC/C=C/c2ccccc2)cc1	-68*	0%	u	u	3%	-43%
O=C(NNC(=O)c1ccncc1)Nc1cccc(C(F)(F)F)c1	-3	12%	-3%	18%	6%	8%
COc1ccc(CC(=O)Nc2cc(-c3cn4cccnc4n3)ccc2OC)cc1	x	u	u	u	x	-10%
COc1ccc(CCNC(=O)C2CCN(c3ncnc4c3nc3n4CCCCC3)CC2)c(OC)c1	x	-8%	11%	0%	x	3%
O=C(Nc1cccc(-c2cccc(F)c2)c1)C1CCN(C2CCC2)CC1	-14	u	u	5.2µM*	1%	1%
COc1ccc(CNc2ncnc3ccc(-c4ccoc4)cc23)c(OC)c1	x	x	u	-26%	x	x
O=C(NCC(=O)N(c1cccnc1)C(C(=O)NC1CCCC1)c1cccs1)c1cccs1 (stereo unspecified)	-1	u	-5%	2%	1%	-12%
O=C1/C(=C\c2ccc3c(c2)OCO3)CCC/C1=C/c1ccc2c(c1)OCO2	-16	u	u	u	-2%	-30%
O=C(Nc1ccc(N2CCCC2)cc1)c1ccc2ccccc2c1	-5	8%	1%	-17%	-2%	6%
SMILES	IL-1B inflam inh	TGFb inhibitor	DT40 TDP1 CPT	TDP1 cell noCPT	S-ASM inh	HepG2 viability
Cc1c(NC(=O)c2ccc(-c3ccc(F)cc3)o2)cccc1-c1nc2ncccc2o1	x	-21%	4.6µM*	9.2µM*	x	0%
O=C1c2nc3cc(-c4ccco4)[nH]n3c(=O)c2CN1Cc1ccccc1	-5	-6%	-5%	-7%	225%	-27%
CO[C@H]1/C=C\O[C@@]2(C)Oc3c(C)c(O)c4c(O)c(c(C=NN5CCN(C6CCCC6)CC5)c(O)c4c3C2=O)NC(=O)C(C)=CC=C[C@H](C)[C@H](O)[C@@H](C)[C@@H](O)[C@@H](C)[C@H](OC(C)=O)[C@H]1C	x	11µM*	5.6µM*	3.2µM*	x	-41%
Cc1ccc(-c2cc(C(=O)N3CCCC(C(F)(F)F)C3)c3ccccc3n2)o1 (stereo unspecified)	-1	-19%	u	u	x	-15%
Cc1ccccc1CN1C(=O)C2(OCCCO2)c2ccccc21	-8	-7%	11µM*	u	-2%	-3%
Cc1nn2c(NCc3ccccn3)cc(C(C)C)nc2c1-c1ccccc1	0	11µM*	16µM*	u	3%	-61%
COc1cc(C(=O)NCC(=O)N2CCN(S(=O)(=O)c3ccccc3)CC2)cc(OC)c1OC	44	4%	20%	-17%	5%	-9%
CN(C)S(=O)(=O)c1cccc(NC(=O)CO/N=C(\N)c2ccccc2)c1	4	-5%	-22%	u	3%	6%
Cc1ccc(NC(=O)Cn2c(=O)n(Cc3nc(C)no3)c(=O)c3cc4c(cc32)OCO4)c(C)c1	x	13%	-12%	-15%	x	1%
CCCCCCCCN1C(=O)[C@H](CC(=O)NCCC(C)C)C[C@@]2(C(=O)OCC)CCC=C12	9	x	21µM*	21µM*	x	x
Cc1cc(C)n(CCCNC(=O)c2ccc(C)o2)n1	10	11%	-1%	2%	3%	16%
CC(=O)c1ccc(S(=O)(=O)N2CCn3cccc3C2c2ccc(F)c(F)c2)cc1 (stereo unspecified)	x	-11%	u	21µM*	x	-15%
CC1=NN(C(=O)CCc2ccccc2)C(O)(c2ccncc2)C1 (stereo unspecified)	-4	-6%	3%	17%	-1%	-39%
CC(C)C[C@H]1CN(CCCC[C@H]2CNC(=O)C(=O)N2CC2CCCCC2)C(=O)C(=O)N1CCC1CCCCC1	21	x	1%	-15%	x	x
CCOC(=O)CC[C@H](NC(=O)Cn1cnc2c(OCc3ccccc3)ncnc21)C(=O)OCC	17	-19%	-10%	-15%	4%	-24%
O=C(C1CCC(CNS(=O)(=O)c2cccc3nsnc23)CC1)N1CCN(c2ccccn2)CC1 (stereo unspecified)	10	-3%	u	23µM*	2%	-36%
